Source: PubChem BioAssay
A selection: hits, their analogues and other compounds. The true share with any hit is near 3%.
Vc quorum ag-1 = quorum light induction in luxS cqsA deficient V. cholerae | 0.16% of 350,000 active | activation, % at 18.7 µM | AID 588436 | V. cholerae BH1578 lux reporter, luminescence, 6 h; in the data active = activation mostly above about 9.7%, no sharp cut-off; inconclusive = no clear call, values can overlap the other calls; inactive = mostly below about 3.7%
FBA Mtb inh = Mtb fructose-bisphosphate aldolase inhibition; purified M. tuberculosis FBA, fluorescence read-out; 2.3% of 360,000 active; AID 588726; inhibition, % at 1 µM; in the data active = inhibition above about 27%;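 note: 0% = vehicle and 100% = reference inhibitor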
Target sequence (P9WQA3 whole entry, looked up): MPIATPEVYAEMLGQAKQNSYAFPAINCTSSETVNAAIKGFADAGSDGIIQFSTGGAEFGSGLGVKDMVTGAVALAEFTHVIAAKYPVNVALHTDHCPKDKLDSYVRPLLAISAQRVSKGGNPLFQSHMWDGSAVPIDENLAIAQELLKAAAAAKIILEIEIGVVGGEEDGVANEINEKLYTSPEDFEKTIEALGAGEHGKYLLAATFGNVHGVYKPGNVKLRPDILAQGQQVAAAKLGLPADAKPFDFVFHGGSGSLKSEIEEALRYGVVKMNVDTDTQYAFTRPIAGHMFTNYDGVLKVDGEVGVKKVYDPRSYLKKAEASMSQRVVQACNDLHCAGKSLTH
GDH-TPI inh = GDH-TPI coupled enzyme inhibition counter-screen. GDH-TPI coupled enzyme counterscreen, NADH absorbance. 1.2% of 360,000 active. inhibition, % at 4.8 µM. AID 588335; in the data active = inhibition above about 30%;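 note: 0% = DMSO wells and 100% = wells lacking the enzyme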
Mtb BioA inh = inhibitors of Mycobacterium tuberculosis BioA enzyme. purified M. tuberculosis BioA enzyme, plate reader. inhibition, % at 9.99 µM. 0.096% of 360,000 active. AID 602481; in the data active = inhibition above about 40%; inconclusive = no clear call, values can overlap the other calls
Vc quorum ag-2 = inducers of V. cholerae quorum light production without autoinducers | shares compounds with Vc quorum ag-1 | V. cholerae BH1578 lux reporter, luminescence, 6 h | activation, % at 50 µM | 620 tested, under 10 active | AID 602243; call rule not given here
HeLa 24h tox = HeLa cell viability loss at 24 h; shares compounds with Vc quorum ag-1; CellTiter-Glo ATP luminescence; activity change, negative = cytotoxicity, % at 35 µM; 25 tested, under 10 active; AID 624140;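 active = signal drop with fitted half-maximal concentration at or below twice the highest valid dose; inconclusive = flat curve with 30 to 70% loss, or poor fit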
Numbers without * were called inactive; i = inactive; ? = inconclusive; nt = no result shown; + = active, no number.

SMILES	Vc quorum ag-1	FBA Mtb inh	GDH-TPI inh	Mtb BioA inh	Vc quorum ag-2	others
CC(C)(C)C(=O)Nc1ncc(C(F)(F)F)cc1Cl	0	1	0	-1	nt
Cc1cc(N)n(-c2ccc(Cl)cc2)n1	0	-5	5	nt	nt
Cc1ccc(S(=O)(=O)N(C)c2nonc2C)cc1	12	2	-5	-1	0
O=C(NCc1ccccn1)c1ccc(CS(=O)(=O)Cc2ccc(Cl)cc2)o1	15*	3	-18	3	0
COCCCn1c(C(=O)NCCC2=CCCCC2)cc2c(=O)n3cccc(C)c3nc21	i	6	0	-2	nt
N/C(=N\N=C\c1cccs1)SC1CC(=O)N(c2ccc(Br)cc2)C1=O (centres undefined)	i	-1	32*	nt	nt
CCc1cc(OCCN(C)C)ccc1Cl	5	19	3	nt	nt
CCOC(=O)Cn1nc(C)n(-c2ccc(C(C)C)cc2)c1=O	14	-2	11	-1	0
C[C@@H]1CCCCO[C@@H](CN(C)C(=O)Cc2ccccc2)[C@H](C)CN([C@H](C)CO)C(=O)c2cc(NC(=O)Nc3ccc(F)cc3)ccc2O1	nt	nt	nt	0	nt
C[C@H]1CN([C@@H](C)CO)C(=O)c2cc(-c3ccccc3)cnc2O[C@H]1CN(C)C(=O)c1cccc(F)c1	nt	nt	nt	0	nt
C[C@@H]1CN([C@@H](C)CO)C(=O)c2cc(C#Cc3cccc(F)c3)cnc2O[C@@H]1CN(C)Cc1ccccn1	nt	nt	nt	-7	nt
Cc1cc(C(=O)N/N=C/C=C/c2cccc([N+](=O)[O-])c2)n[nH]1	-1	-5	24	-4	nt
Cc1onc(-c2ccccc2)c1C(=O)N/N=C/C=C/c1ccccc1	-1	5	23	1	nt
COc1ccc(CNC(=O)C(C)Sc2nc3ccccc3c(=O)n2CCCN2CCOCC2)cc1 (centres undefined)	-2	0	9	nt	nt
O=c1c2cc(N3CCOCC3)ccc2[nH]c(=S)n1CC1CCCO1 (centres undefined)	12	10	1	4	0
CCCOc1ccc(-c2nc(OC)c3ccccc3n2)cc1	25*	1	5	-1	0
S=C(c1ccc(N2CCOCC2)cc1)N1CCCCC1	20*	2	11	1	0
CN(C)C(=O)C[C@@H]1C[C@H]2c3cc(NC(=O)CC4CC4)ccc3O[C@H]2[C@H](CO)O1	nt	nt	nt	0	nt
COC(=O)CCc1c(C)[nH]c(=S)[nH]c1=O	-2	5	3	-3	nt
O=C(C[C@H]1CC[C@H]2[C@@H](COC[C@@H](O)CN2CC2CC2)O1)NCC1CC1	nt	nt	nt	1	nt
COc1ccc(S(=O)(=O)Nc2cccc3c2O[C@H](CN(C)Cc2ccc(Cl)c(Cl)c2)[C@@H](C)CN([C@@H](C)CO)C3=O)cc1	nt	nt	nt	0	nt
COn1c(-c2ccccc2)nc2c1CCc1nonc1-2	-1	5	4	0	nt
O=c1c2cc(Br)ccc2nc(-c2cccc(C(F)(F)F)c2)n1O	18*	0	-2	1	1
O=C(COc1ccc2ccc(=O)oc2c1)NC1CCS(=O)(=O)C1 (centres undefined)	0	21	19	0	nt
Clc1ncccc1-c1nc2ccccc2n1Cc1ccccc1	3	5	-8	-2	nt
SMILES	Vc quorum ag-1	FBA Mtb inh	GDH-TPI inh	Mtb BioA inh	Vc quorum ag-2	others
CO[C@@H]1CN(C)C(=O)c2ccc(NC(=O)c3cnccn3)cc2OC[C@H](C)N(CCc2ccccc2)C[C@H]1C	nt	nt	nt	-3	nt
CC(C(=O)NC1CC(C)(C)NC(C)(C)C1)c1ccc([N+](=O)[O-])cc1 (centres undefined)	0	-1	4	nt	nt
O=C(NCCCN1CCOCC1)c1c(O)c2cc(Br)cc(Br)c2[nH]c1=O	i	3	0	0	nt
Cc1ccc(S(=O)(=O)N(C)c2ccc(OCC(=O)N3CCCCC3)cc2)cc1	12	6	-1	-2	2
COC(=O)c1nnn(-c2nonc2N)c1CSc1nc2ccccc2s1	25*	-3	7	2	0
C[C@@H]1CN([C@@H](C)CO)C(=O)c2cc(NC(=O)CCCN(C)C)ccc2O[C@@H]1CN(C)C(=O)NC1CCCCC1	nt	nt	nt	1	nt
O=C(C[C@@H]1C[C@@H]2c3cc(NC(=O)Nc4ccc(F)cc4)ccc3O[C@@H]2[C@@H](CO)O1)NC1CCCCC1	nt	nt	nt	-1	nt
COCCSc1ccccc1C(=O)Nc1nnc(COC)s1	12	1	21	-1	0
COCC(=O)Nc1ccc2c(c1)C(=O)N(C)C[C@@H](OC)[C@@H](C)CN(CC1CC1)[C@H](C)CO2	nt	nt	nt	0	nt
COc1ccc(S(=O)(=O)N(C)C[C@@H]2Oc3ccc(NS(=O)(=O)c4ccc(C)cc4)cc3CC(=O)N([C@@H](C)CO)C[C@H]2C)cc1	nt	nt	nt	-2	nt
C[C@H]1CN([C@@H](C)CO)C(=O)c2cc(NC(=O)CCN3CCOCC3)ccc2O[C@H]1CN(C)CC1CCCCC1	nt	nt	nt	-1	nt
COc1cc2c(c(OC)c1OC)C(c1ccc(C)cc1)CC(=O)O2 (centres undefined)	18	-1	7	-1	1
CO[C@@H]1CN(C)C(=O)c2ccc(NC(=O)C3CC3)cc2OC[C@H](C)N(Cc2cccc(F)c2)C[C@H]1C	nt	nt	nt	-1	nt
C[C@@H]1CN([C@@H](C)CO)C(=O)c2cc(-c3cccc(F)c3)cnc2O[C@H]1CN(C)CC1CCOCC1	nt	nt	nt	1	nt
O=C(C[C@@H]1C=C[C@H](NS(=O)(=O)c2ccc(F)cc2)[C@@H](CO)O1)NCCc1ccncc1	nt	nt	nt	-1	nt
Cc1ccc2cc3c(NC(=O)c4ccco4)nn(C)c3nc2c1	nt	8	5	nt	nt	HeLa 24h tox=-1
CCOC(=O)c1c(-c2ccccc2)oc2ccc(OCC)cc12	-1	23	16	-2	nt
C[C@@H]1CCCCO[C@H](CN(C)C(=O)Nc2ccccc2)[C@H](C)CN([C@@H](C)CO)C(=O)c2cc(NS(C)(=O)=O)ccc2O1	nt	nt	nt	-2	nt
C[C@@H]1CN([C@@H](C)CO)C(=O)c2cc(C#Cc3ccccc3)cnc2O[C@H]1CN(C)CC1CCOCC1	nt	nt	nt	8	nt
COc1ccccc1NC(=O)COC(=O)c1cn(C)c2ccccc12	+	2	1	-4	268
CCOc1ccc2nc(SCC(=O)NC(=O)NCc3ccco3)[nH]c2c1	32*	1	-3	1	0
O=C(Nc1ccccc1)N1C[C@@H]2[C@H](c3ccccc31)[C@@H](CO)N2C(=O)c1ccccc1F	nt	nt	nt	5	nt
COc1cc(SC)ccc1C(=O)OCC(=O)NC1CCCC1	741*	1	-4	1	i
CCOC(=O)c1cnc(SCC(=O)OCC(=O)NC2CCS(=O)(=O)C2)nc1N (centres undefined)	32*	5	0	nt	1
OCCN1CCN(CC(O)COc2ccc(Cl)cc2)CC1 (centres undefined)	17*	-1	9	-1	0
COc1ccc(-n2c(COc3ccccc3)nnc2SCc2ccc(C#N)cc2)cc1	12	0	-8	3	0
O=C1CS/C(=N/N=C/c2ccncc2)N1	-1	-3	30	-1	nt
C[C@H](CO)N1C[C@H](C)[C@H](CN(C)Cc2ccc(Oc3ccccc3)cc2)Oc2c(NC(=O)Nc3ccc(C(F)(F)F)cc3)cccc2C1=O	nt	nt	nt	-3	nt
CCOc1ccc(Nc2ccc3nonc3c2[N+](=O)[O-])cc1	+	-1	12	-1	i	HeLa 24h tox=17
CCCCN(C)Cc1c(O)ccc2c(-c3ccccc3)cc(=O)oc12	1	6	2	0	nt
